# Beta2AR agonist – activates human beta-2 adrenergic receptor causing internalization; response, % (no concentration beside the values); hit rate 0.43% among 340,000; P07550; Am2.2-beta2AR cells, FAP receptor internalization, flow cytometry;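 active = response above a set limit, near 3 SD of response in nonfluorescent compounds, cut at about 42% in these data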
# MEKK2mut PB1 HTS – signal of MEK5 binding to mutant human MEKK2 PB1 domain | hit rate 0.35% among 290,000 | bead flow cytometry, Alexa488-MEK5 binding to MEKK2 mutant | percent response, % at 10 µM; in the data active = percent response above about 24%, passing the limit was not always enough
# MEKK2wt PB1 HTS – raises or lowers MEK5 binding to wildtype human MEKK2 PB1 domain. binding response (% of control), % at 10 µM. bead flow cytometry, Alexa488-MEK5 binding to MEKK2 WT; actives lie on both sides. hit rate 1.1% among 290,000; in the data active = binding response below about 67% or above about 130%
# MEKK3 PB1 HTS – raises or lowers MEK5 binding to the human MEKK3 PB1 domain; bead-based flow cytometry, Alexa488-MEK5 binding to MEKK3; actives lie on both sides; 0 = blocked by unlabeled MEK5, 100 = vehicle; binding response (% of control), % at 10 µM; hit rate 1.4% among 290,000; AID 1529;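 active = binding response more than 3 SD above or below the average of its plate-row segment, actives on both sides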;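 note: Alexa488 bead fluorescence after subtracting the streptavidin-only scavenger bead signal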
# GRK2 inh – human GRK2 inhibition via aptamer displacement; inhibition of aptamer binding, % at 10 µM; bead flow cytometry, FAM-aptamer displacement from GRK2; hit rate 0.59% among 330,000; P25098;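 active = inhibition of aptamer binding above 40%, roughly 3 SD of noise, on plates passing a quality check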;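 note: median bead fluorescence of bound FAM aptamer so fluorescent compounds give negative values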
# MEKK2wt confirm – raises or lowers MEK5 binding to wildtype human MEKK2, retest; bead flow cytometry, Alexa488-MEK5 binding to MEKK2 WT; actives lie on both sides; hit rate 2.4% among 5,900; AID 1892; binding response (% of control), % at 10 µM; shares compounds with MEKK3 PB1 HTS; in the data active = binding response below about 16% or above about 210%; inactive = in between
# MEKK2mut confirm – signal of MEK5 binding to mutant human MEKK2, retest; shares compounds with MEKK3 PB1 HTS; hit rate 2% among 5,900; percent response, % at 10 µM; bead flow cytometry, Alexa488-MEK5 binding to MEKK2 mutant; AID 1893; in the data active = percent response mostly above about 71%, no sharp cut-off; inactive = mostly below about 38%;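 note: higher means compound restores mutant binding toward wildtype level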
# MEKK3-MEK5 inh – MEKK3-MEK5 PB1 inhibition, single concentration confirmation; shares compounds with MEKK3 PB1 HTS; bead flow cytometry, Alexa488-MEK5 binding to MEKK3; hits give low values; hit rate 1.8% among 5,900; binding response (% of control), % at 10 µM; AID 1894;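 active = binding response below 72% of control, or above a set upper limit, though filed actives all read lower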;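 note: 100% = DMSO only wells and 0% = binding blocked by excess unlabeled MEK5; lower values mean stronger disruption of MEK5 binding to MEKK3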
# The depositor's hits bear a star; / = no result shown; ! = not active in a repeat; [ ] = remark or other dose. An excerpt weighted towards active compounds, which were near 2.9% of everything screened.
SMILES,Beta2AR agonist,MEKK2mut PB1 HTS,MEKK2wt PB1 HTS,MEKK3 PB1 HTS,GRK2 inh,MEKK2wt confirm,MEKK2mut confirm,MEKK3-MEK5 inh
Cc1nc(-n2nnc(CO)c2CO)nc2c1CCC2,-6,4,116,138*,0,93,-3,100
CC(C)(C)NC(=O)CCN(/N=C/c1ccccc1O)C1=NS(=O)(=O)c2ccccc21,18,4,103,100,0,/,/,/
CCN(C(=O)COC(=O)c1cnc(C)cn1)C1CCCCC1,-2,-17,2.0*[inhibitor],1.0*[inhibitor],0,99,-5,99
CCOc1cc(C)c(Cl)cc1S(=O)(=O)NCc1ccc2c(c1)OCO2,3,-8,88,81*[inhibitor],6,102,2,103
CC(C)(C)S(=O)(=O)c1cnc(-c2cnccn2)nc1N,3,29,114,134*,0,94,-6,98
COc1ccccc1Cn1c(=S)[nH]c2ccc(F)cc2c1=O,-6,4,105,103,1,/,/,/
CCCC(=O)C1=C(O)C(C(=O)OC)C(C)(C)CC1=NCCc1ccc(OC)c(OC)c1 (configuration not stated),2,-7,83,72*[inhibitor],1,106,5,105
O=C(N/N=C/c1cccc(NC(=O)c2ccc(Cl)cc2)c1)c1ccc(O)cc1,22,-13,38*[inhibitor],44*[inhibitor],3,96,-2,101
COc1ccc(NC(=O)Cc2ccc(Cl)c(Cl)c2)cn1,1,1,101,104,0,/,/,/
Cc1cccc(C)c1NC(=S)N(C)CCc1ccccn1,3,0,103,129*,1,105,1,101
OCCN1CCN(CCCN2c3ccccc3Sc3ccc(Cl)cc32)CC1,/,10,160*,79,0,141,27,105
O=C(NCC1CCCO1)c1csc2c1CCCCC2 (configuration not stated),-10,-39,-4.0*[inhibitor],0.0*[inhibitor],7,107,9,106
COc1ccccc1OCc1cc(C(=O)N(C)CCC2CCCCO2)no1 (configuration not stated),1,7,104,101,0,/,/,/
C#CCOCCOCCOCCNc1nc(N2CCN(C(=O)[C@H](CCCCN)n3cc([C@@H](N)CO)nn3)CC2)nc(N2CCN(C(=O)[C@H](CCCCN)n3cc([C@@H](N)CC(C)C)nn3)CC2)n1,-7,/,/,/,0,/,/,/
Cc1ccc(CNC(=O)COC(=O)c2cnc(C)cn2)cc1,1,-2,95,99,0,/,/,/
COc1ccc(-n2c(N)c(-c3nc4ccccc4n3C)sc2=S)cc1,-1,-13,82,69*[inhibitor],/,100,-1,100
CC#CC(=O)N1CCC(CO)(CCc2ccccc2)CC1,-3,-11,92,95,1,/,/,/
CCN(CC)c1ccc(C2C3CCCCC3(O)CCN2CC(=O)N2CCCCC2)cc1 (configuration not stated),5,1,104,103,0,/,/,/
COc1ccccc1OCCC(=O)Nc1cccc(S(=O)(=O)N2CCCCC2)c1,8,0,95,98,0,/,/,/
Cc1c(N2C(=O)c3ccc(Br)cc3C2=O)c(=O)n(-c2ccccc2)n1C,-12,-16,3.0*[inhibitor],2.0*[inhibitor],1,97,5,100
OC(COc1ccccc1Cl)CN1CCN(CC(O)COc2ccccc2Cl)CC1 (configuration not stated),9,35*,150*,109,0,155,27,104
COc1ccc(-c2cc(C(=O)OCC(=O)c3ccc(C)c([N+](=O)[O-])c3)c3ccccc3n2)cc1,-3,0,103,130*,3,94,-3,97
Fc1ccc(C(c2ccc(F)cc2)N2CCN(C/C=C/c3ccccc3)CC2)cc1,16,26*!,210*!,113,2,184,39,110
CC(NC(=O)COC(=O)C1CCN(c2ccc(C(F)(F)F)cn2)CC1)c1ccc(Br)cc1 (configuration not stated),2,7,102,101,7,/,/,/

# High-throughput results: PubChem, NMMLSC
